# Reference: PubChem BioAssay
# Active and inactive are the calls of the source. The rule behind the calls is not given here.
# Molecular target: Pantothenate synthetase (Mycobacterium tuberculosis (strain ATCC 25618 / H37Rv)) (UniProt P9WIL5)
# Experiment: Recombinant Mtb pantothenate synthetase (PanC) inhibitors, coupled enzyme, confirmatory (AID 375);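 note: 0% = full reaction with vehicle and 100% = no enzyme background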
# Details: coupled enzyme assay; at 10 µM, stronger effect = higher value
# Sequence of Pantothenate synthetase (Mycobacterium tuberculosis (strain ATCC 25618 / H37Rv)) (P9WIL5 whole entry, looked up): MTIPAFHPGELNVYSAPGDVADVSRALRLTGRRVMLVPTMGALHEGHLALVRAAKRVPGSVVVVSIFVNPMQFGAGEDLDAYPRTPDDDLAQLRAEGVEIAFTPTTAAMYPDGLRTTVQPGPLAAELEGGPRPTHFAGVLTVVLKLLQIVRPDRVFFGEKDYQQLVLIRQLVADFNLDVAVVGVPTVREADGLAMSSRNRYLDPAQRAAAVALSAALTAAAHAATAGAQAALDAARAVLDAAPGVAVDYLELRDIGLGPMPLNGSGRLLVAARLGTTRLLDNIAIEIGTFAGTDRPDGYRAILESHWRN
row,SMILES,inhibition
1,CCCCOC(=O)CNc1nnc(SCC(=O)OCC)[nH]c1=O,3% (inactive)
2,CCCCOCCCNC(=O)c1cccs1,0% (inactive)
3,COc1ccc(C2CC(=O)c3c(C)nc(N4CCN(c5ccccc5)CC4)nc3C2)cc1 (centres undefined),0% (inactive)
4,CCn1c(SCC(=O)Nc2nccs2)nnc1-c1ccncc1,4% (inactive)
5,CCCCCn1c(=O)[nH]c2cc(C(=O)NCCCN3CCCCC3)ccc2c1=O,3% (inactive)
6,COc1cccc2cc(C(=O)C3=C(O)C(=O)N(CCCN4CCOCC4)C3c3ccncc3)oc12 (centres undefined),0% (inactive)
7,Cc1ccccc1C(=O)N1CCC(C(=O)Nc2ccc(S(=O)(=O)N3CCCC3)cc2)CC1,3% (inactive)
8,CC1Cc2ccccc2N1C(=O)COC(=O)Cn1nnc(-c2ccccc2)n1 (centres undefined),13% (inactive)
9,O=C(CSCc1cccs1)N1CCCC1,3% (inactive)
10,COc1cccc(-n2ccnc2SCC(=O)N2CCc3ccccc32)c1,0% (inactive)
11,COC(=O)/C=c1\sc2ncnn2c1=O,0% (inactive)
12,CCCCCc1c(O)c2ccccc2[nH]c1=O,0% (inactive)
13,CC(C)C(=O)Nc1ccc(-c2nc3cccnc3o2)cc1,2% (inactive)
14,COC(=O)c1oc2ccc(Br)cc2c1NC(C)=O,0% (inactive)
15,COc1ccc(CC(=O)OCC(=O)NC(=O)NC2CCCCC2)cc1,7% (inactive)
16,O=C(NCN1CCCCC1)c1cccnc1,0% (inactive)
17,CC(=O)Nc1ccccc1O,9% (inactive)
18,CCOC(=O)N1CCC(NC(=O)c2ccc3c(c2)N(CC)CCS3)CC1,5% (inactive)
19,CC1=CC=CC2=NC(=O)CC(C)(C(=O)N(CC(=O)NC(C)C)C3CCCC3)N12 (centres undefined),4% (inactive)
20,O=C(CSc1nnc(Cc2cccs2)n1Cc1ccco1)Nc1cccc(Cl)c1,0% (inactive)

row,SMILES,inhibition
1,O=C(NCc1ccco1)c1cc2c(s1)CSC2,0% (inactive)
2,CS(=O)(=O)N(CC(=O)N1CCCCCC1)c1ccc(Br)cc1,0% (inactive)
3,COC(=O)c1[nH]c2cc(OC)ccc2c1NC(=O)CCN1CCCCC1,1% (inactive)
4,Cc1cccc(NC(=O)c2ccc3ccccc3n2)n1,0% (inactive)
5,Cc1noc(C)c1S(=O)(=O)Nc1c(C)n(C)n(-c2ccccc2)c1=O,5% (inactive)
6,CCN(CC)S(=O)(=O)c1ccc(NC(=O)CN(c2cccc(F)c2)S(C)(=O)=O)cc1,3% (inactive)
7,Cc1cc(Oc2ccccc2)nc(-c2ccccc2)n1,0% (inactive)
8,O=C(CN(Cc1ccc2c(c1)OCO2)C(=O)CNS(=O)(=O)c1ccccc1)NCc1ccco1,0% (inactive)
9,Cc1c(C(=O)O)c(-c2ccccc2)nn1-c1ccccc1,2% (inactive)
10,COc1ccc2c(c1OC)C(=O)O[C@@H]2[C@H]1c2c(cc3c(c2OC)OCO3)CCN1C,0% (inactive)
11,Cc1noc(C(=O)Nc2ccc3c(c2)OCO3)c1Cl,0% (inactive)
12,Cc1ccc(-n2ncc3c(=O)[nH]c(SC(C)C)nc32)cc1,0% (inactive)
13,CC(C)(C)NS(=O)(=O)c1ccc(CCC(=O)O)cc1,0% (inactive)
14,[O-][n+]1c2c(nn1-c1ccccc1Cl)-c1nonc1CC2,4% (inactive)
15,COc1ccccc1C(=O)Nc1ccc(N2CCN(Cc3ccccc3)CC2)cc1,0% (inactive)
16,COCCNc1nc(SCC(=O)N2CCN(c3ccccc3)CC2)nc2ccccc12,5% (inactive)
17,CCc1ccccc1N1CC23C=CC(O2)C(C(=O)O)C3C1=O (centres undefined),0% (inactive)
18,CCn1c(CCC(=O)Nc2nc3c(s2)CCCC3)nc2cc(S(=O)(=O)N(C)C)ccc21,3% (inactive)
19,Cc1cc(C)nc(Sc2ccc3nnc(C(F)(F)C(F)(F)C(F)(F)F)n3n2)n1,6% (inactive)
